From the supplement of paper PMC12340641
Counter-ions that a name gives are not always drawn.

Columns and labels:
[1] = target: IKZF1 (dCK*-IKZF1 fusion in HEK293FT) (UniProt Q13422); test: inhibition of IKZF1 HTRF signal (DMSO = 0%, pomalidomide 10 uM = 100%); higher = lower IKZF1 protein level; conditions: compound concentration: 5 uM, overnight (~20 h)
Procedure, shortened: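 Compound was tested at 5 μM in single wells on HEK293FT cells (2000/well, 384-well) stably carrying an IKZF1 fusion, overnight at 37 °C. Total IKZF1 was measured in lysates with a commercial HTRF antibody kit as the background-subtracted 665/620 nm time-resolved FRET ratio. The reported figure is percent inhibition of IKZF1 signal, scaled per plate between vehicle and a reference degrader. The vehicle anchor was 0% and the degrader anchor 100%.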

HEK293FT dCK*-only = test: relative growth in counter assay (no AraC = 100%, AraC + DMSO = 0%); higher = more growth rescue independent of IKZF1; conditions: compound concentration: 5 uM; AraC concentration: 0.3 uM; overnight pretreatment + 4 days AraC
Procedure, shortened: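 For this counter assay, relative growth was normalised on each plate to two kinds of reference wells. HEK293FT cells expressing only an engineered kinase construct (300/well, 384-well) were treated with 5 μM compound 2 h after seeding, then after overnight at 37 °C with a nucleoside suicide substrate at 0.3 μM plus medium for 4 days. On day 5, Hoechst 33342-stained nuclei were counted by imaging, taking wells without suicide substrate as 100% and substrate plus vehicle as 0%.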

HEK293FT dCK*-IKZF1 = test: relative growth recovery (pomalidomide 10 uM = 100%, DMSO = 0%); higher = more growth rescue (IKZF1 fusion degradation); conditions: compound concentration: 5 uM; AraC concentration: 0.3 uM; overnight pretreatment + 4 days AraC
Procedure, shortened: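 On day 5, whole-well imaging was used to count Hoechst 33342-stained nuclei of HEK293FT cells stably carrying a deoxycytidine kinase–IKZF1 fusion. These cells had received 5 μM compound 2 h after seeding, followed after overnight at 37 °C by a nucleoside suicide substrate at 0.3 μM plus medium for 4 days. Growth recovery was normalised on each plate against a reference degrader and vehicle, which defined 100% and 0%, and values are duplicate means from separate days.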

IKZF1 (dCK*-IKZF1 fusion in HEK293FT), sequence (Q13422 whole entry, looked up, the tested form may be a part): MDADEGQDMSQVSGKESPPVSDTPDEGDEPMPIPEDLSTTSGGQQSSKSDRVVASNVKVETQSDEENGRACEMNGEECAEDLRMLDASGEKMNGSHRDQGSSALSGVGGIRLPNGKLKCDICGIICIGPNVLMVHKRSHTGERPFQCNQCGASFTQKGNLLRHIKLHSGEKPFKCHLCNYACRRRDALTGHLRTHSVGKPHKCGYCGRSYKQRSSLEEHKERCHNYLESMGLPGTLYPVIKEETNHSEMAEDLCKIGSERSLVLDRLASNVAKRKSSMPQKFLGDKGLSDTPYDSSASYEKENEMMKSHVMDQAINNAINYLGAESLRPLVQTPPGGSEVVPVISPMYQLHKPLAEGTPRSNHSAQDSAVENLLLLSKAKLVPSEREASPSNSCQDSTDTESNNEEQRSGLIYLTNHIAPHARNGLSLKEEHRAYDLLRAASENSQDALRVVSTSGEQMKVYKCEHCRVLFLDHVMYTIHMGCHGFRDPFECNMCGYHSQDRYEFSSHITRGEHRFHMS

SMILES: O=C(O)c1ccccc1-c1c2cc(I)c(=O)c(I)c-2oc2c(I)c(O)c(I)cc12
- inhibition of IKZF1 HTRF signal [1]: 23.2%
- relative growth in counter assay (HEK293FT dCK*-only): -0.87%
- relative growth recovery (HEK293FT dCK*-IKZF1): -1.36%

SMILES: COc1ccc(CCCOC(Cn2ccnc2)c2ccc(OC)cc2)cc1 (configuration not stated)
- inhibition of IKZF1 HTRF signal [1]: -18.7%
- relative growth in counter assay (HEK293FT dCK*-only): -32.6%
- relative growth recovery (HEK293FT dCK*-IKZF1): -9.78%

SMILES: O=c1n(CC2CO2)c(=O)n(CC2CO2)c(=O)n1CC1CO1 (configuration not stated) [Triglycidyl isocyanurate]
- inhibition of IKZF1 HTRF signal [1]: 30.6%
- relative growth in counter assay (HEK293FT dCK*-only): -31.7%
- relative growth recovery (HEK293FT dCK*-IKZF1): -10.8%

SMILES: O=C1Nc2ccc(I)cc2/C1=C/c1cc(Br)c(O)c(Br)c1
- inhibition of IKZF1 HTRF signal [1]: -34.2%
- relative growth in counter assay (HEK293FT dCK*-only): 4.46%
- relative growth recovery (HEK293FT dCK*-IKZF1): -2.06%

SMILES: CN[C@H]1CC[C@@H](c2ccc(Cl)c(Cl)c2)c2ccccc21 [Sertraline HCl]
- inhibition of IKZF1 HTRF signal [1]: 18.8%
- relative growth in counter assay (HEK293FT dCK*-only): -7.81%
- relative growth recovery (HEK293FT dCK*-IKZF1): -6.62%

SMILES: NC(=O)NC(=O)Cc1ccccc1
- inhibition of IKZF1 HTRF signal [1]: -29.1%
- relative growth in counter assay (HEK293FT dCK*-only): 4.08%
- relative growth recovery (HEK293FT dCK*-IKZF1): -2.01%

SMILES: O=C1NCN(c2ccccc2)C12CCN(CCCC(c1ccc(F)cc1)c1ccc(F)cc1)CC2 [Fluspirilene]
- inhibition of IKZF1 HTRF signal [1]: -2.73%
- relative growth in counter assay (HEK293FT dCK*-only): 5.04%
- relative growth recovery (HEK293FT dCK*-IKZF1): -0.815%

SMILES: CC(CN(C)C)CN1c2ccccc2Sc2ccccc21 (configuration not stated)
- inhibition of IKZF1 HTRF signal [1]: -50.1%
- relative growth in counter assay (HEK293FT dCK*-only): 1.07%
- relative growth recovery (HEK293FT dCK*-IKZF1): -2.14%

SMILES: CN[C@H]1CC[C@@H](c2ccc(Cl)c(Cl)c2)c2ccccc21
- inhibition of IKZF1 HTRF signal [1]: -23.8%
- relative growth in counter assay (HEK293FT dCK*-only): 0.69%
- relative growth recovery (HEK293FT dCK*-IKZF1): -1.94%

SMILES: COc1cccc2c(O)c3c(O)c4c(c(O)c3c(O)c12)=C(O[C@H]1C[C@H](N)[C@H](O)[C@H](C)O1)C[C@](O)(C(=O)CO)C=4 [Doxorubicin HCl]
- inhibition of IKZF1 HTRF signal [1]: 40.1%
- relative growth in counter assay (HEK293FT dCK*-only): -34.4%
- relative growth recovery (HEK293FT dCK*-IKZF1): -13.4%

SMILES: O=c1c(O)c(-c2ccc(O)c(O)c2)oc2cc(O)cc(O)c12 [quercetin]
- inhibition of IKZF1 HTRF signal [1]: -26.2%
- relative growth in counter assay (HEK293FT dCK*-only): -7.53%
- relative growth recovery (HEK293FT dCK*-IKZF1): -2.98%

SMILES: Cc1cccc(C)c1NC(=O)C(C)N (configuration not stated) [Tocainide]
- inhibition of IKZF1 HTRF signal [1]: 20.5%
- relative growth in counter assay (HEK293FT dCK*-only): -12.9%
- relative growth recovery (HEK293FT dCK*-IKZF1): -3.04%

SMILES: FC(F)(F)c1ccccc1-c1cc(C(F)(F)F)c2[nH]c(C3=NOC4(CCCCC4)C3)nc2c1
- inhibition of IKZF1 HTRF signal [1]: 28.1%
- relative growth in counter assay (HEK293FT dCK*-only): -7.93%
- relative growth recovery (HEK293FT dCK*-IKZF1): -3.06%

SMILES: Clc1ccc(CSC(Cn2ccnc2)c2ccc(Cl)cc2Cl)cc1 (configuration not stated) [Sulconazole Nitrate]
- inhibition of IKZF1 HTRF signal [1]: -32.3%
- relative growth in counter assay (HEK293FT dCK*-only): -8.02%
- relative growth recovery (HEK293FT dCK*-IKZF1): -2.21%

SMILES: CN(C)CC(O)Cn1c2ccc(Br)cc2c2cc(Br)ccc21 (configuration not stated) [wiskostatin]
- inhibition of IKZF1 HTRF signal [1]: -32.4%
- relative growth in counter assay (HEK293FT dCK*-only): -9.92%
- relative growth recovery (HEK293FT dCK*-IKZF1): -2.88%

SMILES: CC(O)(C(=O)Nc1ccc(S(=O)(=O)c2ccccc2)cc1)C(F)(F)F (configuration not stated)
- inhibition of IKZF1 HTRF signal [1]: -44.3%
- relative growth in counter assay (HEK293FT dCK*-only): -0.27%
- relative growth recovery (HEK293FT dCK*-IKZF1): 0.77%

SMILES: [2H]C([2H])([2H])C(O)(CCO[C@@H](C)[C@H]1CC[C@H]2/C(=C/C=C3/C[C@@H](O)C[C@H](O)C3=C)CCC[C@]12C)C([2H])([2H])[2H] [maxacalcitol]
- inhibition of IKZF1 HTRF signal [1]: -24.6%
- relative growth in counter assay (HEK293FT dCK*-only): 9.68%
- relative growth recovery (HEK293FT dCK*-IKZF1): 7.53%

SMILES: CCOC(=O)CC(=O)N1CCSC1COc1ccccc1OC (configuration not stated) [Moguisteine]
- inhibition of IKZF1 HTRF signal [1]: -1.23%
- relative growth in counter assay (HEK293FT dCK*-only): 6.33%
- relative growth recovery (HEK293FT dCK*-IKZF1): -0.775%

SMILES: COC(=O)Nc1nc2cc(C(=O)c3cccs3)ccc2[nH]1 [nocodazole]
- inhibition of IKZF1 HTRF signal [1]: -12%
- relative growth in counter assay (HEK293FT dCK*-only): -33%
- relative growth recovery (HEK293FT dCK*-IKZF1): -11.6%

SMILES: COc1cc(N2CCN(C)CC2)ccc1Nc1nccc(-c2cn(C)c3cnccc23)n1
- inhibition of IKZF1 HTRF signal [1]: -30.7%
- relative growth in counter assay (HEK293FT dCK*-only): -9.1%
- relative growth recovery (HEK293FT dCK*-IKZF1): -0.12%

SMILES: CC1=C(C(=O)OC(C)C)C(c2cccc([N+](=O)[O-])c2)C(C(=O)OC2CN(C(c3ccccc3)c3ccccc3)C2)=C(N)N1 (configuration not stated) [Azelnidipine]
- inhibition of IKZF1 HTRF signal [1]: 10.4%
- relative growth in counter assay (HEK293FT dCK*-only): 12.8%
- relative growth recovery (HEK293FT dCK*-IKZF1): 0.07%

SMILES: CCC(=O)O[C@@H]1CC(=O)O[C@H](C)C/C=C/C=C/[C@H](O)[C@H](C)C[C@H](CC=O)[C@H](O[C@@H]2O[C@H](C)[C@@H](O[C@H]3C[C@@](C)(O)[C@@H](OC(=O)CC)[C@H](C)O3)[C@H](N(C)C)[C@H]2O)[C@H]1OC [Midecamycin]
- inhibition of IKZF1 HTRF signal [1]: -31.7%
- relative growth in counter assay (HEK293FT dCK*-only): -8.86%
- relative growth recovery (HEK293FT dCK*-IKZF1): -1.26%

SMILES: O=C(NCC1CCCCN1)c1cc(OCC(F)(F)F)ccc1OCC(F)(F)F (configuration not stated) [flecainide]
- inhibition of IKZF1 HTRF signal [1]: -38%
- relative growth in counter assay (HEK293FT dCK*-only): -3.96%
- relative growth recovery (HEK293FT dCK*-IKZF1): 0.135%

SMILES: CC(=O)Nc1cccc(Nc2ncnc(N3CCC(OCc4ccc(OC(F)(F)F)cc4)CC3)n2)c1C
- inhibition of IKZF1 HTRF signal [1]: 4.12%
- relative growth in counter assay (HEK293FT dCK*-only): -5.23%
- relative growth recovery (HEK293FT dCK*-IKZF1): 1.55%

SMILES: O=C(c1cc(S(=O)(=O)Nc2ccccc2F)c(F)cc1Cl)N1CCN2CCC[C@@H]2C1
- inhibition of IKZF1 HTRF signal [1]: -26%
- relative growth in counter assay (HEK293FT dCK*-only): -1.66%
- relative growth recovery (HEK293FT dCK*-IKZF1): -3.52%

SMILES: CN1C(=O)CC(C)(c2ccccc2)C1=O (configuration not stated)
- inhibition of IKZF1 HTRF signal [1]: 19.8%
- relative growth in counter assay (HEK293FT dCK*-only): 7.33%
- relative growth recovery (HEK293FT dCK*-IKZF1): 3%

SMILES: Oc1c(I)cc(Cl)c2cccnc12
- inhibition of IKZF1 HTRF signal [1]: -2.15%
- relative growth in counter assay (HEK293FT dCK*-only): -3.3%
- relative growth recovery (HEK293FT dCK*-IKZF1): -3.28%

SMILES: C/C(=N/Nc1nnc2c(n1)[nH]c1c(C)cccc12)c1ccccn1
- inhibition of IKZF1 HTRF signal [1]: 45.9%
- relative growth in counter assay (HEK293FT dCK*-only): -33%
- relative growth recovery (HEK293FT dCK*-IKZF1): -12.6%

SMILES: C=C1/C(=C\C=C2/CCC[C@]3(C)[C@@H]([C@H](C)CCCC(C)(C)O)CC[C@@H]23)C[C@@H](O)C[C@@H]1O [Calcitriol]
- inhibition of IKZF1 HTRF signal [1]: -12.4%
- relative growth in counter assay (HEK293FT dCK*-only): -0.18%
- relative growth recovery (HEK293FT dCK*-IKZF1): -0.98%
